Source: PubChem BioAssay (NCI)
This is part of a sample that, as a whole, favours compounds with a hit. Of some 83,000 tested, about 20% had one in any assay.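 Assay: single dose, 48 h. Readout: percent growth (0 = no net growth; negative = cell death). Active: <10.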 Unmarked numbers belong to inactive results. Calls of active or inactive are those of the source.

Each compound was assayed on HL-60(TB) leukemia (assay: NCI-60 one-dose screen, 48 h (100 = growth as untreated, 0 = no growth, -100 = all killed)). Conditions: 10 µM unless noted.
`C[N+](C)=c1ccc2nc3c(cc(NCCCNc4cc5oc6cc(=[N+](C)C)ccc-6nc5c5ccccc45)c4ccccc43)oc-2c1` was tested, and the growth was -7.2% (active).
With `COc1cc(OC)c(C(=O)/C=C/c2cccc(C(F)(F)F)c2)c(OC)c1` the growth was -26.6% (active).
For `CC(=O)c1c(C)nc2ccccc2c1/C=C/c1cccc(C)c1`, the growth was 28.2%.
`CCCCc1n(Cc2ccc3ccccc3c2)c2ccccc2[n+]1Cc1ccc2ccccc2c1` was tested, and the growth was -59.2% (active).
With `COc1cc(/C=C/c2cc(/C=C/c3ccc(O)c(OC)c3)n(C(=O)Nc3ccc(C)cc3)n2)ccc1O` the growth was -28.2% (active).
Work on `NC1=NC(=O)NC1(c1ccccc1)c1ccccc1` yielded a growth of 98.4%.
With `COC(=O)C1=C(C(=O)ON)[C@@H]2C=C[C@@]1([C@@H](Cc1ccccc1)Nc1ccccc1)O2` the growth was -3.29% (active).
With `CC1(C)C(=O)CC[C@]2(C)[C@H]3C(=O)C=C4[C@@H]5C[C@@](C)(C(=O)NCCNCCN)CC[C@]5(C)CC[C@@]4(C)[C@]3(C)CC[C@@H]12` the growth was 90.1%.
`O=C(Nc1ccc(I)cc1F)c1cc(I)ccc1O` was tested, and the growth was -25.2% (active).
Work on `O=C(Nc1ccc(-n2ccc3c(NC(=O)c4ccccc4)ncnc32)cc1)c1cccc(C(F)(F)F)c1` yielded a growth of 43.9%.
`O=C(Nc1nc(-c2ccc(Cl)cc2)nc2c1sc(=S)n2-c1ccccc1)C(F)(F)F` gave a growth of 69.2%.
`O=C(CCc1nnc2sc(/C=C\c3ccccc3)nn12)c1nc2ccccc2[nH]1` was tested, and the growth was 99.8%.
In the case of `O=C1Nc2ccccc2/C1=C\c1c(-c2ccccc2)nc2ccccn12`, the growth is reported as -10.7% (active).
In the case of `Nc1c2c(nc3ccc(Cl)cc13)CC(c1ccccc1)CC2=O` (stereo unspecified), the growth is reported as 11%.
In the case of `CC1=C2[C@@H](CC1)[C@]1(C)O[C@@](C(C)C)(C[C@H]1OC(=O)CO)[C@H]2OC(=O)CCCc1ccccc1`, the growth is reported as 1.28% (active).
`NC1=NC(c2ccccc2OS(=O)(=O)c2ccc(Br)cc2)n2c(nc3ccccc32)N1` (stereo unspecified) was tested, and the growth was 69.7%.
Work on `S=c1nc2oc(-c3ccccc3)c(-c3ccccc3)c2c(/N=C\c2ccco2)[nH]1` yielded a growth of 87.2%.
Compound `CSc1ccc2c3c(n(CCCn4ccnc4)c(=O)c2c1)-c1ccccc1C3=O` has a growth of 15.5%.
`COc1ccc(C2CC(c3ccccc3)=Nc3ccccc3S2)cc1` (stereo unspecified) gave a growth of 85.7%.
`CC(=O)CC(c1ccccc1)c1c(C)[nH]c2ccccc12` (stereo unspecified) showed a growth of 107%.
With `NC(N)=NC(N)=NCCCc1ccco1` the growth was 83.1%.
With `CCNC(=O)N1CCc2c(Br)c3c(c(OC)c2C1Cc1ccc(OC)cc1)OCO3` (stereo unspecified) the growth was 7.48% (active).
In the case of `COc1ccc(/C=C2\CN(Cc3cn(CCCNc4ccnc5cc(Cl)ccc45)nn3)C/C(=C\c3ccc(OC)cc3)C2=O)cc1`, the growth is reported as 53.1%.
With `COc1cc(/C=C2\CN(S(=O)(=O)c3ccccc3)C/C(=C\c3cc(CN4CCCCC4)c(O)c(OC)c3)C2=O)cc(CN2CCCCC2)c1O` the growth was -37.6% (active).
`O=C(CSc1oc(-c2ccccc2)nc1S(=O)(=O)c1ccccc1)Nc1ccc(F)cc1` gave a growth of 63.5%.
`O=C(/C=C/c1ccccc1Cl)c1ccc(O)cc1` gave a growth of 60.2%.
`COc1ccc(-c2cnc3ccnn3c2-c2cc(OC)c(OC)c(OC)c2)cc1` was tested, and the growth was -22% (active).
`CC(=O)O[C@H]1CC[C@@]2(C)C(=CC[C@@H]3[C@@H]2CC[C@]2(C)C(c4cccnc4)=CC[C@@H]32)C1` was tested, and the growth was 4.36% (active).
With `O=c1oc2ccc(-c3ccc(F)cc3F)cc2c(=O)n1-c1cccc(C(F)(F)F)c1` the growth was -33.3% (active).
In the case of `COc1ccc2cc(-c3nn(-c4ccc(C(=O)O)cc4)cc3CO)ccc2c1`, the growth is reported as 50.3%.
Compound `COc1ccc2c(c1)c(-c1nc(-c3cn(C)c4ccncc34)cs1)cn2C` has a growth of 81.7%.
For `C=CC(O)CCC` (stereo unspecified), the growth was 88.3%.
`O=c1oc2ccc(Cl)cc2c(=O)n1-c1ccc(I)cc1F` was tested, and the growth was -46.3% (active).
`O=C(Nc1cccc(-n2ccc3c(NC(=O)c4ccccc4)nccc32)c1)c1cc(N2CCOCC2)cc(C(F)(F)F)c1` was tested, and the growth was -13.1% (active).
For `COCCn1cc(-c2csc(-c3cn(C)c4ccc(Br)cc34)n2)c2cccnc21`, the growth was 51.3%.
`C=C1CC[C@@H]2[C@](C)(COC(C)=O)[C@H](OC(C)=O)CC[C@@]2(C)[C@@H]1CC(Nc1ccc(S(=O)(=O)Nc2ccc(Cl)nn2)cc1)C1=CCOC1=O` (stereo partly specified) was tested, and the growth was -17.5% (active).
